In PubChem BioAssay (Tox21) one finds outcome and fluorescence, % of Rose Bengal data, which are given here for 40 compounds.

Activity calls are given as the source filed them. Calls follow the shape of the dose curve; as a rule, active = well fitted curve in the direction sought with a large enough effect in the repeat runs; inconclusive = weak or mixed curves; inactive = flat fitted curve, though single readings scatter.
% is scaled to controls: 0 for no effect and ±100 for the full control effect.

A short description of the experiment: qHTS assay to test for compound auto fluorescence at 590 nm (red) in HepG2 cell free culture (AID 720684). The settings on record: cell-free medium autofluorescence, red 540/590 nm; series mostly up to 91.3 µM. The text has this: U.S. Tox21 Program National Center for Advancing Translational Sciences [NCATS] NIH Chemical Genomics Center [NCGC] U.S. Environmental Protection Agency [EPA] National Institutes of Environmental Health Sciences [NIEHS] National Toxicology Program [NTP] U.S. Food and Drug Administration [FDA] Tox21 Assay Overview: Compound auto fluorescence often interferes with screening of the compound library against various biological targets and signaling pathways. Some of these compounds may have fluorophoric properties. Such properties may interfere with the assay outputs resulting in false positives and/or negatives. To decrease such complications and ensure the compound activities are relevant in terms of biological response, the Tox21 10K compound library was screened for auto fluorescence. From the fluorophores used as reporter signals in our screening assays, the auto fluorescence equivalencies of compounds against three fluorophores have been evaluated: Triamterene, Fluorescein and Rose Bengal sodium for blue, green and red fluorescence, respectively. The fluorescence intensities were measured using Excitation/Emission wavelengths at 405/460nm, 485/535nm and 540/590nm for blue, green and red labels, respectively. This assay includes the red fluorescence data.
Tox21 Assay Protocol Summary: 5 uL of culture medium (MEM containing 10% FBS) per well was dispensed into black wall/clear bottom 1536-well plates using a Multidrop Combi Dispenser (ThermoFisher Scientific, Waltham, MA). After 23 nL compound or DMSO vehicle was transferred into assay plate by a pintool work station (Kalypsys, San Diego, CA), fluorescence intensities in the assay plates were measured by an Envision (PerkinElmer, Shelton, CT) plate reader using three labels for measuring blue, green and red fluorescence at […] 460, 535 and 590nm respectively.
With `CCCCCCCCCCCCOCCOS(=O)(=O)O`, the call was inactive.

For `C[C@]12C(=O)OC(=O)[C@H]1[C@H]1C=C[C@@H]2C1`, the call was inactive. The same measure, in the same setting: then `CCc1nnc(NS(=O)(=O)c2ccc(N)cc2)s1`, with “inactive”. Consider `O=C(CC(=O)C(F)(F)F)c1ccccc1`, for which the call was inactive.

Turning to `CN1CCN(C2=Nc3cc(F)ccc3Cc3ccccc32)CC1`, the call was inactive.

For the compound `CCCCCCC`, the outcome was inactive. Consider `CCCCOc1cc(C(=O)NCCN(CC)CC)c2ccccc2n1`, for which the fluorescence, % of Rose Bengal is 0.52% [at 18.6 µM] (inactive).

Take `COC(=O)C(C)O` (stereo not given): the outcome was inactive. For `CC1(C)O[C@@H]2C[C@H]3[C@@H]4CCC5=CC(=O)CC[C@]5(C)[C@@]4(F)[C@@H](O)C[C@]3(C)[C@]2(C(=O)CCl)O1`, the fluorescence, % of Rose Bengal was 0.173% [at 18.6 µM] (inactive).

Regarding `CCCCCCCCc1ccc(S(=O)(=O)O)cc1`, the result was inactive. `COC(C)CCO` (stereo not given): the compound was classed as inactive.

Consider `CCCNC(C)(C)COC(=O)c1ccccc1`, for which the call was inactive. As to `CC1CN(c2ccccc2)NC1=O` (stereo not given), the compound was classed as inactive.

For the compound `CCc1cc(Cl)c(OC)c(C(=O)NC[C@@H]2CCCN2CC)c1O`, the outcome was inactive. The same measure, in the same setting: next, `CC/C=C\CCOC(=O)CCCCC`: “inactive”. On to `CCCNC(C)C(=O)Nc1c(C)csc1C(=O)OC` (stereo not given), for which the fluorescence, % of Rose Bengal is -0.056% [at 18.6 µM] (inactive). As for `CN1CCC[C@@H]1Cc1c[nH]c2ccc(CCS(=O)(=O)c3ccccc3)cc12`, the outcome was inactive.

`CCCc1c2oc(C(=O)O)cc(=O)c2cc2c(=O)cc(C(=O)O)n(CC)c12`: the call was inactive. As for `CCCCCCCCOC(=O)CCCCCCCCC(=O)OCCCCCCCC`, the call was inactive. Consider `CC(=O)OC1C2(C)CCC(C2)C1(C)C` (stereo not given), for which the outcome was inactive. With `NC(=O)Cc1cccc(C(=O)c2ccccc2)c1N`, the compound was called inactive. On to `CC1=C(O)C(=O)OC1C` (stereo not given), for which the call was inactive. With `C=CCc1cc(OC)c(O)c(C(=O)NCCO)c1`, the compound was called inactive.

For `CC(C)C(=O)OC/C=C/c1ccccc1`, the compound was classed as inactive. For the compound `CC(=O)N[C@@H](CC(C)C)C(=O)O`, the outcome was inactive. For the compound `CCOC(=O)NCCC[Si](OCC)(OCC)OCC`, the result was inactive. The same measure, in the same setting: next, `OCCN(CCO)CCN(CCO)CCO`: “inactive”; `Cc1cc(S(=O)(=O)O)c(N)cc1Cl`: “inactive”; `OCCN1CCN(CCO)CC1`: “inactive”. For the compound `NC/C=C/C(=O)O`, the compound was classed as inactive. With `CN1CCN(C2=Nc3ccccc3Oc3ccc(Cl)cc32)CC1`, the fluorescence, % of Rose Bengal is -0.256% [at 18.6 µM] (inactive). Consider `CC[C@H]1CC[C@H](NCc2cc3c(cc2OC)[C@H]2C[C@H]2C(=O)N3C)[C@H](c2ccccc2)N1`, for which the compound was classed as inactive. On to `O=C1CCC(C2CCCCC2)CC1`, for which the compound was classed as inactive. Take `CC1=C2[C@H](/C=C(\C)C(=O)O)CC[C@@H](C)[C@H]2CC1`: the result was inactive. Still for that read-out and setting: then `CCCCC(CC)COC(=O)COc1cc(Cl)c(Cl)cc1Cl` (stereo not given), with “inactive”; and `CN(C)CC[C@@H](c1ccc(Cl)cc1)c1ccccn1`, with “inactive”. Turning to `CC(C)(CO)[C@@H](O)C(=O)NCCC(=O)O`, the compound was classed as inactive. Turning to `CC(=O)Oc1cc(C(C)C)c(OCCN(C)C)cc1C`, the fluorescence, % of Rose Bengal was -0.418% [at 18.6 µM] (inactive).

As for `Oc1ccccc1C=NCc1ccccc1`, the compound was called inactive. On the same count and under the same terms, then `C[C@@H]1CN(c2c(F)c(N)c3c(=O)c(C(=O)O)cn(C4CC4)c3c2F)C[C@H](C)N1`, with “inactive”.
